{"source": "PubChem BioAssay AID1508600", "about": "(Functional Genomics Laboratory (NCATS/FGL), 2020)", "note": "The whole screen tested about 53,000 sequences, of which about 3,700 (7%) were called active. This is one part of a sample in which actives are shown more often than they occur.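 How the source made its calls: active means gene knockdowns whose robust z-score for IL-1 alpha signal is at least 2 or at most -2, so actives lie on both sides; inactive means the rest.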"}
{"assay": "Components of the Cytosolic LPS Sensing Pathway: Gene Identification via Genome-wide siRNA Screen;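 further: robust z of the log signal after scaling to non-targeting control siRNA wells of the plate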", "conditions": "RAW264.7 macrophages, IL-1a HTRF, actives lie on both sides, screened at 100 nM (by protocol), cells primed 5 h with Pam3CSK4 first", "in_short": "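Three distinct siRNAs per gene were tested singly at 100 nM in RAW264.7 macrophages. Following Pam3CSK4 priming and 24 hour LipidA transfection, IL-1a secretion was read by HTRF.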"}
{"sequence": "GGUUUUAUCUCUUGUGCCCTT against Myl10", "z-score": "-0.565 (inactive)"}
{"sequence": "GUUUGUCUAGCUUCAGAUGTT against Rims4", "z-score": "1.78 (inactive)"}
{"sequence": "GGCAGUGUGUUAGAUUCUUTT against Cts3", "z-score": "2.35 (active)"}
{"sequence": "GGGAACCAGUACAAUUACATT against Glt8d1", "z-score": "-0.755 (inactive)"}
{"sequence": "GGAACACAACUUCCUGUUCTT against Map11", "z-score": "1.05 (inactive)"}
{"sequence": "GGCUAGAAUGCACAUUUUATT against Tmem65", "z-score": "-1.26 (inactive)"}
{"sequence": "GCUACAGUUUGUGGGUGACTT against Zmynd15", "z-score": "0.11 (inactive)"}
{"sequence": "GCCUUACAUGAGCCCAUGUTT against Olfr550", "z-score": "-1.96 (inactive)"}
{"sequence": "GGAAUGUUUCUUUAUCACATT against Slc35e4", "z-score": "-0.837 (inactive)"}
{"sequence": "CCAAUAUGAGACCAUCAUUTT against Sv2b", "z-score": "0.385 (inactive)"}
{"sequence": "GCCCAGUCAAGACUAUUCGTT against Csnk2b", "z-score": "1.58 (inactive)"}
{"sequence": "GGCAUACCGAAAGUUAGCCTT against Dnaja2", "z-score": "-0.724 (inactive)"}
{"sequence": "GGGCACCUAGUUUCCAUGATT against Cox7b", "z-score": "-0.385 (inactive)"}
{"sequence": "CGAUUAUCGGCCCAGCAAATT against Bmp1", "z-score": "1.01 (inactive)"}
{"sequence": "GCGAGAGUCACAAAGUGCATT against Rcc1l", "z-score": "1.35 (inactive)"}
{"sequence": "GGGUGGAGAACCAAGUUUUTT against Tmed6", "z-score": "3.21 (active)"}
{"sequence": "GGAUCUUGGCUAAAGAGGGTT against Slc25a25", "z-score": "0.0129 (inactive)"}
{"sequence": "GGAAAUGUGGAGAGAAAAUTT against P2ry4", "z-score": "1.02 (inactive)"}
{"sequence": "GGCAUUGGAAGAUGCACAGTT against Scp2", "z-score": "0.431 (inactive)"}
{"sequence": "GGUCAGCAUCACCUACGAUTT against Prss8", "z-score": "-0.688 (inactive)"}
{"sequence": "CCUAGUAACUAUCUACCUCTT against Sval3", "z-score": "0.232 (inactive)"}
{"sequence": "GGGAUGUAUUAGUGAAAGGTT against Dmpk", "z-score": "0.368 (inactive)"}
{"sequence": "GCUAUUGGGUAAUUUGCUUTT against Slco4a1", "z-score": "0.436 (inactive)"}
{"sequence": "GGUGUACGAUCUGACCAAGTT against Cyb5a", "z-score": "0.0756 (inactive)"}
{"sequence": "GGGUCAUGUUUUUAAGAAGTT against Frrs1", "z-score": "-1.28 (inactive)"}
{"sequence": "GGACAAUGUGGACUUUGAUTT against Edem2", "z-score": "-2.33 (active)"}
{"sequence": "GCCAACAAUAUAAUUCAAGTT against Abca5", "z-score": "1.64 (inactive)"}
{"sequence": "GCUUGAAUGGAGCGAAUCGTT against Chat", "z-score": "4.86 (active)"}
{"sequence": "GGUUCAAGUGCAUUGCUUCTT against Rab34", "z-score": "0.979 (inactive)"}
{"sequence": "GGAACACCUACAGUAUAAATT against Cdc123", "z-score": "-0.39 (inactive)"}
{"sequence": "GGCCUGUUGAUUGCAUAUUTT against Sppl2a", "z-score": "-1.01 (inactive)"}
{"sequence": "GCAAGAAACGGGAACUAUUTT against Mettl7b", "z-score": "1.25 (inactive)"}
{"sequence": "CGGAUUUCAUGGCUCAAGATT against Gfm2", "z-score": "-0.123 (inactive)"}
{"sequence": "UUAGCCACUCAUUGUUCCATT against Olfr1303", "z-score": "-0.133 (inactive)"}
{"sequence": "GGCAGCUAGAGAGAAUCCUTT against Akr1c12", "z-score": "-2.45 (active)"}
{"sequence": "GGAUCUUCCAAGUUGUCUGTT against Srm", "z-score": "2.42 (active)"}
{"sequence": "GCUUGGACUGGAGUGAAGCTT against Map6d1", "z-score": "-2.4 (active)"}
{"sequence": "GCAAGACCGAAGUCACGGATT against Krt19", "z-score": "2.87 (active)"}
{"sequence": "CCUGAUUGACGACAGUAAGTT against Mcrs1", "z-score": "0.519 (inactive)"}
{"sequence": "UGCUCUUGGGUUCUUAAAUTT against Olfr1466", "z-score": "-0.559 (inactive)"}
{"sequence": "CCAAGGUACUACUGGGAGATT against Sval3", "z-score": "0.268 (inactive)"}
{"sequence": "GGACAAGAAGCAUCUUUCATT against Smpdl3a", "z-score": "-1.16 (inactive)"}
{"sequence": "GGGCCUGCUCUCUUUUCUGTT against Mfsd14b", "z-score": "1.18 (inactive)"}
{"sequence": "GACCUGAAUAAAGACUGUCTT against Cort", "z-score": "0.697 (inactive)"}
{"sequence": "GCUGAUGGUAAAUUCACAGTT against Serpinb3c", "z-score": "-1.01 (inactive)"}
{"sequence": "GCGGAACUGACUUUCCUGATT against Rhot2", "z-score": "0.443 (inactive)"}
{"sequence": "GGAUGUGGUUCAGAAGGCCTT against Stab1", "z-score": "-0.29 (inactive)"}
{"sequence": "GGAAAGCUCAAUUGGUUCGTT against Nup85", "z-score": "-2.27 (active)"}
{"sequence": "GGACAUUUAUCCCAUGACATT against Coro2b", "z-score": "0.814 (inactive)"}
{"sequence": "GCCACUACAUAAAAUAGUCTT against Ube2z", "z-score": "0.0966 (inactive)"}
{"sequence": "GGAAUGAAGUCUGUCUUCGTT against Zdhhc7", "z-score": "0.648 (inactive)"}
{"sequence": "CCCAAGGUCCAGUUUGAUGTT against Mettl17", "z-score": "-2.42 (active)"}
{"sequence": "CCACUCCCAUAAGGGCUAUTT against Smo", "z-score": "-0.144 (inactive)"}
{"sequence": "GGAAAUUCACACAGAUGAATT against Mtmr12", "z-score": "-1.27 (inactive)"}
{"sequence": "GGCUUUGGACUGUAUGACCTT against Ccdc159", "z-score": "-0.923 (inactive)"}
{"sequence": "CCAUAAAUGAGUCUUCAUUTT against Bnip5", "z-score": "-0.0535 (inactive)"}
{"sequence": "GCUCUUGAUGUUUAGAGUUTT against Usp17lf", "z-score": "0.345 (inactive)"}
{"sequence": "CCAAUACUACAUAAUGUCUTT against Abcc12", "z-score": "-0.354 (inactive)"}
{"sequence": "GGAAGACAAGGUUUUAGCUTT against Ulbp1", "z-score": "1.92 (inactive)"}
{"sequence": "GGUCAAAGGGAAACAAGUUTT against Creb3l4", "z-score": "-2.02 (active)"}
{"sequence": "GGAUUUGAGUGGUAAUGAATT against Tm2d1", "z-score": "-2.2 (active)"}
{"sequence": "CGACCAGCUUCUAGUGCUUTT against Pcdha8", "z-score": "-0.431 (inactive)"}
{"sequence": "GCUCUGCUAUCGUGAUCUGTT against Kctd13", "z-score": "1.68 (inactive)"}
{"sequence": "GCUCAUCAAGCUGUACCUATT against Eif2b1", "z-score": "1.16 (inactive)"}
{"sequence": "CGGCAUGAGCAGUUUAUAUTT against Col19a1", "z-score": "-1.04 (inactive)"}
{"sequence": "GGAACCGCUGAUGCUUAAGTT against Ctsl", "z-score": "-0.726 (inactive)"}
{"sequence": "GGCUCCACACGAUUGUUAGTT against Gne", "z-score": "-0.0134 (inactive)"}
{"sequence": "GGUGGACAUUCCUAAGAUUTT against Ago1", "z-score": "-0.97 (inactive)"}
{"sequence": "UCAAACUAGGUGCUGUUGUTT against Olfr584", "z-score": "0.998 (inactive)"}
{"sequence": "GGUCUAGCUCAAAAUCCCATT against Srek1", "z-score": "-1.3 (inactive)"}
{"sequence": "GGAAUCAUCUUUGUGGAGATT against Nudt22", "z-score": "-0.733 (inactive)"}
{"sequence": "CGUGAAGAUUCUUAAGGCGTT against Ppil1", "z-score": "0.716 (inactive)"}
{"sequence": "GGAAAGCAGGACAAAAGGCTT against Mettl18", "z-score": "0.346 (inactive)"}
{"sequence": "CCAGGAUUCCGACUGAAUCTT against Oscp1", "z-score": "-0.367 (inactive)"}
{"sequence": "GGAGGAGAAAACAGGAAUUTT against H2-Eb1", "z-score": "-0.03 (inactive)"}
{"sequence": "GGCCUAUAGGUUGGGCUCUTT against Tonsl", "z-score": "-2.57 (active)"}
{"sequence": "GGAAAGCUUACAGUUGAAATT against 4933427D06Rik", "z-score": "0.992 (inactive)"}
{"sequence": "GCUGUUUCCCAGAGAAGAATT against Defb2", "z-score": "-0.814 (inactive)"}
{"sequence": "GGAGACAGAAAAUCAAGGCTT against Taf7", "z-score": "-0.506 (inactive)"}
{"sequence": "GAGUGAGCAAAUACCAGUUTT against 1700001J03Rik", "z-score": "2.52 (active)"}
{"sequence": "GGAAGAUACGUGCAAAAUGTT against Rbms2", "z-score": "-0.562 (inactive)"}
{"sequence": "GGAGAAGCUAUGGUAUUACTT against Apc2", "z-score": "-0.798 (inactive)"}
{"sequence": "GAGCCAAAUCAGGAACAGCTT against Trim29", "z-score": "1.4 (inactive)"}
{"sequence": "GGUUUGAAAUAUUGUGGAUTT against Spdye4b", "z-score": "-1.23 (inactive)"}
{"sequence": "GGCUGAGCUGAUCUUCUUATT against Wnt8a", "z-score": "-0.037 (inactive)"}
{"sequence": "AGACUCGUACACGCAGGAATT against Ggn", "z-score": "0.882 (inactive)"}
{"sequence": "GGUGCAUGACCUGACAAAGTT against Fermt3", "z-score": "2.5 (active)"}
{"sequence": "GGAGCUGACAGAGAGAUUCTT against Ankrd40", "z-score": "-2.77 (active)"}
{"sequence": "GGUAAAAGUGGGUAGGAAATT against Ptprh", "z-score": "0.595 (inactive)"}
{"sequence": "GGGUGAUGCCCUUGAAUCUTT against Twf2", "z-score": "2.48 (active)"}
{"sequence": "GCUGUUGUUCAAUGCCCUGTT against Olfr392", "z-score": "-0.616 (inactive)"}
{"sequence": "GCUGGUUUCAUCCGCCAUATT against Dvl3", "z-score": "1.18 (inactive)"}
{"sequence": "CCUCCAGGAUUAUCGUGAUTT against Dnajc6", "z-score": "-1.22 (inactive)"}
{"sequence": "GGAGUGUGCCCUGAAAGAUTT against Psrc1", "z-score": "-0.215 (inactive)"}
{"sequence": "CGGCUUCUCUCUUUACACATT against Fosb", "z-score": "2.51 (active)"}
{"sequence": "GCUACACCCGCAUGACAAATT against Trit1", "z-score": "2.43 (active)"}
{"sequence": "GCGAACUCCUCUUUAGGCATT against Chrng", "z-score": "-0.594 (inactive)"}
{"sequence": "GGCACAUAGCCAUACCAGATT against Fbxw17", "z-score": "0.0511 (inactive)"}
{"sequence": "GGACUGAUAUCAUUUCUGATT against Flacc1", "z-score": "-1 (inactive)"}
{"sequence": "GGACCCAGCAGUCAAGAUATT against 9930038B18Rik", "z-score": "0.0416 (inactive)"}
{"sequence": "GGGACAUGGUCAUCACUAGTT against Clvs2", "z-score": "-1.71 (inactive)"}
{"sequence": "GGACAAUUGAAAACUGCCUTT against Gpd1", "z-score": "2.95 (active)"}
{"sequence": "GGCAGUAUCAAAGAAAUUGTT against Rps6ka3", "z-score": "3.43 (active)"}
{"sequence": "GGUGCUCAAUAAAUGUAAATT against Cd151", "z-score": "-1.26 (inactive)"}
{"sequence": "GGACAUUUUAAUGUGCUCATT against Erlin2", "z-score": "0.0602 (inactive)"}
{"sequence": "GGAUCUUGACUUUGAUAUGTT against Trpm4", "z-score": "0.0632 (inactive)"}
{"sequence": "GCGACAUCACAAGAAUCGATT against Fancd2", "z-score": "-0.979 (inactive)"}
